hDAT+cocaine = changed hDAT dopamine uptake under cocaine IC80, either direction, primary screen, cocaine antagonist project, cell-based, LLC-PK1 hDAT, [14C]-dopamine uptake, MLSMR; AID 449768, 2010; Sodium-dependent dopamine transporter (Homo sapiens), Q01959; B-score at 10 µM; actives 1.3% (n = 110,000); LLC-PK1 hDAT cells, [14C]-dopamine uptake with cocaine IC80; actives deviate in either direction;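 active means Z score or B-score, a plate-position-corrected score, falls beyond the plate's 99.7% confidence bounds, in either direction; inactive means both scores lie inside the 99.7% bounds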;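 further: scored against the spread of the other compound wells on the same plate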
D1 allo mod = D1 CRE-luciferase signal change, two-sided – cell-based, HEK293 D1, dopamine EC30, D1 allosteric modulator project, primary screen; dopamine EC30 potentiation; actives deviate in either direction; B-score at 10 µM; actives 5.9% (n = 58,000);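 active means luminescence count or its row- and column-corrected plate score outside the 99.7% band of the plate's sample wells, on either side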
BAP1 block = inhibitors of BAP1 deubiquitinase, primary screen, biochemical, Ub-AMC fluorescence, kinetic; Ubiquitin carboxyl-terminal hydrolase BAP1 (Homo sapiens), Q92560; recombinant BAP1, Ub-AMC hydrolysis fluorescence kinetic; hits give low values; calls only at 20 µM; actives 0.48% (n = 72,000);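 active means activity remaining at or below 50% of control, provided the compound also passes the data quality filters; inactive means the rest, including low values that fail the filters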;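 further: 100% = DMSO wells rate and 0% = substrate alone blank rate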
Target sequence (Q92560 whole entry, looked up): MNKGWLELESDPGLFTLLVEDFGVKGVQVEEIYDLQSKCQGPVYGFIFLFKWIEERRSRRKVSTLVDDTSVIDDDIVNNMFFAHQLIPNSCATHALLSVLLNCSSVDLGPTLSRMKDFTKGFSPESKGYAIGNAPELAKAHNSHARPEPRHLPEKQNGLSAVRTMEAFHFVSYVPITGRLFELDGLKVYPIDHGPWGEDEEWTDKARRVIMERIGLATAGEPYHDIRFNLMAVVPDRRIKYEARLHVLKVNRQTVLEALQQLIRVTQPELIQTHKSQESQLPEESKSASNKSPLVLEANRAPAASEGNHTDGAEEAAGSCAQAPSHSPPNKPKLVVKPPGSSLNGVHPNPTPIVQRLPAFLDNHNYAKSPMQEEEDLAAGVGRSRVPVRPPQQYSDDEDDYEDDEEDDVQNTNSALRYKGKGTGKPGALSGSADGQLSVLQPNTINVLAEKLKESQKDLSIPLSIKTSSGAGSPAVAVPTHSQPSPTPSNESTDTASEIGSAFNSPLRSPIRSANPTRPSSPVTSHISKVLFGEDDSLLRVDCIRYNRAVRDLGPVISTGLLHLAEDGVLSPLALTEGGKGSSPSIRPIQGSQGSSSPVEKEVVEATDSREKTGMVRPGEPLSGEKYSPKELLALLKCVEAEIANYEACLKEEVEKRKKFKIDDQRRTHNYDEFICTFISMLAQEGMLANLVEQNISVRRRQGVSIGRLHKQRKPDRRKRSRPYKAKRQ
An asterisk follows results filed as active. The full list was thinned out, with hits kept by preference.

How did CCCCSc1nc2c(c(=O)[nH]1)C1(CCCCC1)Cc1ccccc1-2 do in these assays?
BAP1 block: inactive

What do the screens show for `COc1ccc(C(=O)COC(=O)C(CCCCN2C(=O)C3C4C=CC(C4)C3C2=O)N2C(=O)C3C4C=CC(C4)C3C2=O)cc1` (stereo not drawn)?
hDAT+cocaine: 0.0268

How did Cc1cccc(NC(=O)CCOc2ccccc2)c1 do in these assays?
hDAT+cocaine: -1.91*

Results for Cc1ccc(-c2nn[nH]n2)cc1 ?
hDAT+cocaine: -8.16*; BAP1 block: inactive

Results for Cc1cccc(-n2ccnc2SCC(=O)Nc2ccc3c(c2)OCCO3)c1 ?
hDAT+cocaine: 1.84*; D1 allo mod: -1.38; BAP1 block: inactive

What do the screens show for `Cc1noc(C)c1COC(=O)c1ccccc1Sc1ccccc1C#N`?
hDAT+cocaine: -0.159; D1 allo mod: 0.0357; BAP1 block: inactive

Results for CC(=O)Nc1cccc(NC(=O)c2ccccc2Br)c1 ?
BAP1 block: inactive

Results for O=C1c2ccccc2N2C(=O)c3ccccc3[C@H]2N1c1ccccc1 ?
hDAT+cocaine: -2.66*

What do the screens show for `Cc1ccc(C(=O)c2ccc(N3CCOCC3)c(F)c2)cc1`?
hDAT+cocaine: 4.45*

Results for O=C1NCCCC2c3c(cc(Br)c(O)c3Br)OC12N1CCOCC1 (stereo not drawn) ?
hDAT+cocaine: 1.35; D1 allo mod: 0.0617; BAP1 block: inactive

What do the screens show for `COc1cccc(N2CCN(Cc3nc(N)nc(Nc4ccccc4OC)n3)CC2)c1`?
hDAT+cocaine: 0.142; D1 allo mod: 1.66; BAP1 block: inactive

Results for Cc1nc2sccn2c(=O)c1CCN1CCC(=C(c2ccccc2)c2ccc(F)cc2)CC1 ?
hDAT+cocaine: -3.54*; D1 allo mod: -3.42; BAP1 block: inactive

Results for Cc1c(C(=O)Nc2ccc(Cl)cc2)c2ccccn2c1C(=O)c1ccccc1 ?
hDAT+cocaine: -9.53*

Results for O=C(Nc1ccc(Cl)c([N+](=O)[O-])c1)C1c2ccccc2Oc2ccccc21 ?
BAP1 block: inactive

What do the screens show for `CCN(CC)c1ccc2c(c1)CCCN2`?
hDAT+cocaine: -0.0234; D1 allo mod: -3.39*; BAP1 block: inactive

Results for Cc1nn(C(=O)c2ccc3c(c2)OCO3)c(N)c1-c1ccccc1 ?
hDAT+cocaine: 0.263; D1 allo mod: -5.71*; BAP1 block: inactive

How did CCCSc1cccc(C#N)c1C#N do in these assays?
BAP1 block: inactive

How did Nc1ccc(Nc2ccccc2)c(Cl)c1 do in these assays?
hDAT+cocaine: -1.15; D1 allo mod: -0.577; BAP1 block: inactive

What do the screens show for `COc1ccc(Nc2nc(NCCO)nc(OC)n2)cc1`?
hDAT+cocaine: -0.573

How did O=C(Nc1ccc2nc(-c3ccco3)[nH]c2c1)c1cccs1 do in these assays?
hDAT+cocaine: -0.848; D1 allo mod: -2.93; BAP1 block: inactive

What do the screens show for `COc1ccc(-c2nc(-c3ccc(NC(=O)c4ccncc4)cc3)no2)cc1OC`?
hDAT+cocaine: -0.362; D1 allo mod: -6.71*; BAP1 block: inactive

What do the screens show for `O=S(=O)(c1ccccc1)c1nc(-c2ccco2)oc1N1CCOCC1`?
hDAT+cocaine: -0.295; D1 allo mod: 0.333; BAP1 block: inactive

What do the screens show for `FC(F)(F)c1cc(C=Cc2ccccc2)no1`?
BAP1 block: inactive

What do the screens show for `COCCCNc1nc2c(c(=O)n(C)c(=O)n2C)n1Cc1ccccc1Cl`?
BAP1 block: inactive

Results for CC1(C)CC(=O)C(C(c2cccnc2)C2C(=O)CC(C)(C)CC2=O)C(=O)C1 ?
hDAT+cocaine: 0.726; D1 allo mod: -5.51*; BAP1 block: inactive

How did Oc1ccc(Br)cc1/C=N/N1CCN(Cc2ccccc2)CC1 do in these assays?
hDAT+cocaine: 2.45*

Results for CC(NC(=O)c1nn2c(c1Cl)NC(c1ccc(Cl)cc1)CC2C(F)(F)F)c1ccccc1 (stereo not drawn) ?
BAP1 block: inactive

Results for CCOC(=O)C1=C(C)NC(=O)CC1c1ccccc1I (stereo not drawn) ?
BAP1 block: inactive

Results for COc1ccc(NC(=O)C(C)NS(=O)(=O)c2ccc(NC(C)=O)cc2)cc1Cl (stereo not drawn) ?
hDAT+cocaine: -0.0745; D1 allo mod: -0.471; BAP1 block: inactive

What do the screens show for `C=CCn1c(C)cc(C(=O)COc2ncnc3sccc23)c1C`?
hDAT+cocaine: 0.7; D1 allo mod: -4.47*; BAP1 block: inactive

Results for CC(=O)c1ccc(Nc2nc(NCCO)nc(OC(C(F)(F)F)C(F)(F)F)n2)cc1 ?
hDAT+cocaine: -6.33*

What do the screens show for `CN1C=CC(=C2C(=O)c3ccccc3C2=O)C=C1`?
hDAT+cocaine: -0.796; D1 allo mod: -3.13; BAP1 block: inactive

What do the screens show for `O=C(c1ccccc1Cl)N1CCN(C2=NS(=O)(=O)c3ccccc32)CC1`?
BAP1 block: inactive

Results for CC(Nc1nc(N2CCN(S(C)(=O)=O)CC2)nc2ccccc12)c1ccccc1 (stereo not drawn) ?
hDAT+cocaine: 0.976; D1 allo mod: -2.97*

What do the screens show for `O=C(Nc1ccc(NC(=O)c2cccnc2)cc1)c1ccc(Br)cc1`?
BAP1 block: inactive

What do the screens show for `CC(C)N(CCNS(=O)(=O)c1ccc(Cl)cc1)C(C)C`?
hDAT+cocaine: 2.95*

How did CCSc1nccc(Nc2ccccc2)c1C#N do in these assays?
BAP1 block: inactive

What do the screens show for `O=C(Cn1c(=O)oc2ccccc21)c1ccccc1`?
hDAT+cocaine: -0.78; D1 allo mod: -2.62*; BAP1 block: inactive

Results for Cc1nn(C(=O)c2ccc(Br)cc2)c(C)c1Sc1ccccc1[N+](=O)[O-] ?
BAP1 block: inactive

Results for O=C1CC(c2cccc([N+](=O)[O-])c2)Sc2nc3ccccc3n21 (stereo not drawn) ?
BAP1 block: inactive

Results for CC(=O)Nc1cccc(NC(=O)c2c(-c3c(Cl)cccc3Cl)noc2C)c1 ?
hDAT+cocaine: -0.838; BAP1 block: inactive

How did COc1ccccc1-c1nnc2sc(-c3cnccn3)nn12 do in these assays?
hDAT+cocaine: 0.334; D1 allo mod: -0.667; BAP1 block: inactive

What do the screens show for `CCCn1c(=N)n(CC(O)c2ccccc2)c2ccccc21` (stereo not drawn)?
BAP1 block: inactive

Results for C=CCn1c(SCC(=O)N2CCOCC2)nc2sc3c(c2c1=O)CCC3 ?
BAP1 block: inactive

Results for Cc1cc(C(=O)Nc2ccc(N(C)C)cc2)c(C)o1 ?
BAP1 block: inactive

Results for O=C(Nc1cccc(-c2nc3ncccc3o2)c1)c1ccc(Br)o1 ?
BAP1 block: inactive

How did Nc1nc(-c2nc3ccccc3[nH]2)cs1 do in these assays?
hDAT+cocaine: 0.445; D1 allo mod: -2.76*; BAP1 block: inactive

Results for COc1ccccc1C(=O)N/C(=C\c1ccc(Br)cc1)C(=O)NCCO ?
hDAT+cocaine: 0.301

Results for CC1=CC(=C2C(=O)c3ccccc3C2=O)C=C(C)O1 ?
BAP1 block: inactive

What do the screens show for `COc1ccc(C(=O)N2CCN(C(=O)c3ccc(F)cc3)CC2)cc1OC`?
BAP1 block: inactive

Results for O=P(O)(O)CCP(=O)(c1ccccc1)c1ccccc1 ?
hDAT+cocaine: -2.49*; BAP1 block: inactive

How did O=C(NCc1ccc2c(c1)OCO2)c1cc(-c2ccccc2Cl)on1 do in these assays?
hDAT+cocaine: 0.0675

High-throughput results as filed in PubChem BioAssay.
